Screening results deposited in PubChem BioAssay by National Center for Advancing Translational Sciences (NCATS).
Compounds with a hit are over-represented: about 19% of the library has one in this group of screens.
KB-3-1 tox: kills parental KB-3-1 adenocarcinoma cells; KB-3-1 viability, CellTiter-Glo ATP luminescence, 72 h; Potency, µM (titrated, usually from 46.1 µM), hits mostly cytotoxic; 400,000 tested, 1.4% active; AID 1347075; further: nearly all actives have a fitted effect of over 60% in size
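Screening of KB-3-1 cells (DMEM, 10% FBS, phenol-red free) ran from lowest to highest compound concentration; after 72 h at 37 °C viability was read luminescently and curves fitted.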
KB-V1 cytotox: KB-V1 MDR subline cytotoxicity; AID 1347076; Potency, µM (top dose mostly 46.1 µM), actives largely listed as cytotoxic; 400,000 tested, 3.4% active; KB-V1 MDR cells viability, CellTiter-Glo, 72 h; further: nearly all actives have a fitted effect of over 60% in size
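Luminescent ATP read-out (CellTiter-Glo, 10 min) measures survival of drug-selected KB-V1 MDR cells after 72 h, 37 degrees C compound exposure. Medium: phenol-red-free DMEM, 10% FBS. Values from fitted concentration-response curves.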
DT40 TDP1 CPT: DT40-hTDP1 cell growth loss with CPT; chicken DT40 Tdp1-/-;hTDP1 cells + 20 nM CPT, ATP luminescence, 48 h; Potency, µM (top dose mostly 46.2 µM), for the others: at the highest dose activity change, negative = growth inhibition, hits mostly inhibitors; 420,000 tested, 12% active; AID 686979; further: nearly all actives have a fitted effect of over 55% in size
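Cell growth measured by CellTiter-Glo luminescence after a minimum 48 h, 37 C compound exposure with 20 nM CPT in Tdp1-knockout DT40 cells stably expressing hTDP1, seeded 400/well; qHTS titration format.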
HT1080 IDH1KD tx: HT-1080 IDH1 knockdown cell toxicity (counter line); HT-1080 IDH1 knockdown viability, ATP luminescence, 48 h; Potency, µM (doses to about 46.1 µM), inactives show top-dose activity, negative = toxicity, actives largely listed as cytotoxic; 360,000 tested, 2% active; AID 686971;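 further: 0% = DMSO wells and -100% = cell-free medium wells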
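Cytotoxicity counter-line: IDH1KD HT-1080, 48 h, CellTiter-Glo. Curves classed by r2, magnitude and activity.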
HT1080-NT tox: kills 2HG-producing HT-1080-NT fibrosarcoma cells | HT-1080-NT fibrosarcoma viability, CellTiter-Glo ATP luminescence, 48 h | Potency, µM (titrated, usually from 46.1 µM), for the others: at the highest dose activity, negative = less viability, actives largely listed as cytotoxic | 360,000 tested, 1.6% active;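 further: NT is the 2HG producing partner of a matched IDH1 knockdown line; 0% = DMSO-treated cells and -100% = media-only wells without cells; nearly all actives have a fitted effect of over 55% in size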
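HT-1080-NT fibrosarcoma cells (2HG-overproducing), 750 cells/well in RPMI with 5% FBS, dosed after 2 h and incubated 48 h at 37C. CellTiter-Glo luminescence normalized to DMSO and no-cell wells; concentration-response curves fitted and classed.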
DT40 TDP1 no CPT: qHTS for Inhibitors of human tyrosyl-DNA phosphodiesterase 1 (TDP1): qHTS in cells in absence of CPT; DT40 Tdp1-/- hTDP1 cells, no CPT, ATP luminescence, 48 h; 420,000 tested, 15% active; Potency, µM (highest dose often 46.2 µM), for the others: top-dose activity change, negative = growth inhibition, most hits filed as inhibitors; further: nearly all actives have a fitted effect of over 55% in size
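Seeded 400 DT40-hTDP1 cells/well (vehicle DMSO, no 20 nM CPT); pinned compounds; ≥48 hr at 37 °C; CellTiter-Glo luminescence as viability measure.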
Active calls of the source: *; [ ] = remark or other dose. The call rests on the fitted dose curve; in most records, active means well fitted curve in the direction sought with a large enough effect; inconclusive means small, poorly fitted or top-dose-only effect, or another doubt; inactive means no such curve, though single readings can be large; an effect the other way counts as inactive or inconclusive. Unless noted, on the % scale 0 is the no-effect control and ±100 the full control effect; potency means the concentration at half of the fitted maximal effect.

How did CCN(CC)C(=O)CC(c1ccc(N(C)C)cc1)c1c(OC)cc(OC)c2c(-c3ccccc3)cc(=O)oc12 (stereo not drawn) do in these assays?
KB-3-1 tox: inactive; KB-V1 cytotox: inactive; DT40 TDP1 CPT: inconclusive; HT1080 IDH1KD tx: -19.1%; HT1080-NT tox: -21.6%; DT40 TDP1 no CPT: inconclusive

Results for CN(C)CC(C)(C)CNC(=O)c1cnn(-c2nccc(-c3ccc4c(c3)OCO4)n2)c1-c1ccco1 ?
DT40 TDP1 CPT: -19.9%[9.04 µM]; DT40 TDP1 no CPT: inconclusive

What do the screens show for `Cc1cc(Oc2ccc(Cl)cc2)nc(-c2ccccn2)n1`?
KB-3-1 tox: inactive; KB-V1 cytotox: inactive; DT40 TDP1 CPT: 5.17µM*; HT1080 IDH1KD tx: inconclusive; HT1080-NT tox: -10.4%; DT40 TDP1 no CPT: 5.17µM*

How did C(=C\c1ccccc1)/CN1CCN(C(c2cc3ccccc3o2)c2nnnn2-c2ccc3c(c2)OCCO3)CC1 (stereo not drawn) do in these assays?
KB-3-1 tox: inactive; KB-V1 cytotox: inactive; DT40 TDP1 CPT: 13µM*; HT1080 IDH1KD tx: -12.6%; HT1080-NT tox: -11.1%; DT40 TDP1 no CPT: 14.6µM*

What do the screens show for `Cc1occc1C(=O)N/N=C/c1ccc(N(C)C)cc1`?
KB-3-1 tox: inactive; KB-V1 cytotox: inactive; DT40 TDP1 CPT: -0.5%; HT1080 IDH1KD tx: 23.1µM*; HT1080-NT tox: inconclusive; DT40 TDP1 no CPT: -23.6%

What do the screens show for `O=C(c1cc(Cl)ccc1[N+](=O)[O-])N1CCc2ccccc2C1`?
KB-3-1 tox: inactive; KB-V1 cytotox: inactive; DT40 TDP1 CPT: -5.5%; HT1080 IDH1KD tx: 2.6%; HT1080-NT tox: 3.3%; DT40 TDP1 no CPT: 0.8%

What do the screens show for `CN(CCOc1ccc(Cl)cc1)c1ccc(S(=O)(=O)N2CCCCC2)cn1`?
KB-3-1 tox: inactive; KB-V1 cytotox: inactive; DT40 TDP1 CPT: 18.4µM*; HT1080 IDH1KD tx: -12.1%; HT1080-NT tox: 4.2%; DT40 TDP1 no CPT: 23.1µM*

How did Cc1nn(-c2ccccc2)c(Cl)c1C(=O)Nc1c(C)n(C)n(-c2ccccc2)c1=O do in these assays?
KB-3-1 tox: inactive; KB-V1 cytotox: inactive; DT40 TDP1 CPT: -17.6%; HT1080 IDH1KD tx: -1.6%; HT1080-NT tox: 13.3%; DT40 TDP1 no CPT: -14.4%

What do the screens show for `COc1cc(C(O)c2nc(-c3ccc4ccccc4c3)cs2)ccc1F` (stereo not drawn)?
KB-3-1 tox: inactive; KB-V1 cytotox: inconclusive; DT40 TDP1 CPT: 23.1µM*; HT1080 IDH1KD tx: inconclusive; HT1080-NT tox: 23.1µM*; DT40 TDP1 no CPT: 20.6µM*

Results for Cc1cc(C(=O)CN2C(=O)C(=O)N(Cc3ccco3)C2=O)c(C)n1CCc1ccc(F)cc1 ?
KB-3-1 tox: 18.4µM*; KB-V1 cytotox: 14.6µM*; DT40 TDP1 CPT: 20.6µM*; HT1080 IDH1KD tx: inconclusive; HT1080-NT tox: inconclusive; DT40 TDP1 no CPT: inconclusive

How did CCOc1ccc2nc(NC(=O)CS(=O)(=O)c3ccccc3)sc2c1 do in these assays?
KB-3-1 tox: inactive; KB-V1 cytotox: inactive; DT40 TDP1 CPT: -8.5%; HT1080 IDH1KD tx: -20.8%; HT1080-NT tox: -15.1%; DT40 TDP1 no CPT: inconclusive

How did Cc1ccc(OCc2cc(C(=O)N3CCN(C4CCCCC4)CC3)no2)cc1C do in these assays?
KB-3-1 tox: inactive; KB-V1 cytotox: inactive; DT40 TDP1 CPT: 16.4µM*; HT1080 IDH1KD tx: -20.8%; HT1080-NT tox: -8.4%; DT40 TDP1 no CPT: inconclusive

What do the screens show for `CCn1c(SCC(N)=O)nnc1-c1ccc2c(c1)OCO2`?
KB-3-1 tox: inactive; KB-V1 cytotox: inactive; DT40 TDP1 CPT: 2.6%; HT1080 IDH1KD tx: 11.3%; HT1080-NT tox: 7.5%; DT40 TDP1 no CPT: 9.9%

What do the screens show for `CCOc1ccccc1-c1nc(C(N)=O)c2[nH]c(=O)n(-c3ccc(F)cc3)c2n1`?
KB-3-1 tox: inactive; KB-V1 cytotox: inactive; DT40 TDP1 CPT: -4.8%; HT1080 IDH1KD tx: 0.5%; HT1080-NT tox: 0.6%; DT40 TDP1 no CPT: -29.8%
